This is part of a sample that, as a whole, favours compounds with a hit. Of some 79,000 tested, about 15% had one in any assay. No stated cut-off is given here; in the data, active means growth inhibition above about 70%; inactive means the rest.
Key:
[1] = NCI Yeast Anticancer Drug Screen. Data for the rad50 strain (AID 155);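 further: 0% = growth of vehicle-only cultures of the same strain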; details: S. cerevisiae rad50 strain growth inhibition; at 50.0 µM; stronger effect = higher value
Summary of the method: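 Inhibition values express reduced yeast growth in compound-treated cultures relative to vehicle-treated controls.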

[2] = NCI Yeast Anticancer Drug Screen. Data for the mec2-1 strain (AID 157); details: S. cerevisiae mec2-1 strain, at 50.0 µM, stronger effect = higher value
Summary of the method: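 Yeast mec2-1 mutant treated with compound. Readout: growth inhibition vs vehicle controls.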

[3] = NCI Yeast Anticancer Drug Screen. Data for the sgs1 mgt1 strain (AID 161);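 further: 0% = growth of cultures given vehicle only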; details: S. cerevisiae sgs1 mgt1 strain, at 50.0 µM, stronger effect = higher value
Summary of the method: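 Genetically altered yeast, compound exposure, growth inhibition relative to vehicle.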

[4] = NCI Yeast Anticancer Drug Screen. Data for the cln2 rad14 strain (AID 165);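 further: 0% = growth equal to vehicle treated cultures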; details: S. cerevisiae cln2 rad14 strain, at 50.0 µM, stronger effect = higher value
Summary of the method: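 cln2 rad14 yeast strain; compound exposure; growth inhibition read vs vehicle controls.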

[5] = NCI Yeast Anticancer Drug Screen. Data for the bub3 strain (AID 167); details: S. cerevisiae bub3 mutant strain, at 50.0 µM, stronger effect = higher value
Summary of the method: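 Steps: expose the mutant yeast strain to compound; grow alongside vehicle-treated cultures; measure growth; express inhibition against the vehicle cultures.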

[6] = NCI Yeast Anticancer Drug Screen. Data for the mlh1 rad18 strain (AID 175); details: S. cerevisiae mlh1 rad18 strain growth inhibition; at 50.0 µM; stronger effect = higher value
Summary of the method: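 Yeast w/ defined DNA-repair lesions; compound exposure; growth vs vehicle controls → % inhibition.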

Measured: growth inhibition

CCOC(=O)c1csc(N)n1
inactive: [1] -24.5% | [2] 7.35% | [3] -15.1% | [4] -39.6% | [5] -9.7% | [6] -18.3%

COC(=O)CCC(=O)NCC(=O)OCc1ccccc1
inactive: [1] 0.55% | [2] -1.85% | [3] -13.9% | [4] 3.05% | [5] -11.8% | [6] 19.2%

CCCCCc1cc[n+](CC(=O)c2ccccc2)cc1
inactive: [1] 4.45% | [2] 0.7% | [3] -12.1% | [4] -62.7% | [5] -10.4% | [6] 12.8%

CCOCCC(O)CC (configuration not stated)
inactive: [1] 3.3% | [2] -31.2% | [3] -4.9% | [4] 17.7% | [5] 9.8% | [6] 14%

Cc1cc2c3c(c1)CCCN3CCC2
inactive: [1] -12.1% | [2] -8.9% | [3] -9.85% | [4] -30.9% | [5] 3.1% | [6] 2.8%

N=C(N)SCCC(=O)CCSC(=N)N
inactive: [1] 27.9% | [2] 18.6% | [3] 33.6% | [4] 32.2% | [5] 15.6% | [6] -2.75%

CCOC(=N)c1ccc(C(=N)OCC)cc1
inactive: [1] -11.2% | [2] -29.4% | [3] -29.4% | [4] -20.8% | [5] -32.5% | [6] -41.7%

OCC(O)C(O)C(O)C(Sc1ccccc1)Sc1ccccc1 (configuration not stated)
inactive: [1] 7.15% | [2] 11.8% | [3] 7.4% | [4] 8.3% | [5] -7.25% | [6] 16.8%

Cc1c(C(N)=O)c(-c2ccccc2)c(-c2ccccc2)n1Nc1ccccc1
inactive: [1] 16.9% | [2] -2.65% | [3] 13.7% | [4] 11.9% | [5] -5.05% | [6] 23.7%

COC1=c2\cccc\c2=c2/cccc/c2=c2\cccc\c2=N\1
inactive: [1] 17.4% | [2] 13.1% | [3] 11.4% | [4] 12.2% | [5] 13.4% | [6] 17.5%

COc1ccc(COC(=O)NNC(=O)C2CSC(c3ccccc3)N2C(C)=O)cc1 (configuration not stated)
inactive: [1] -23.4% | [2] 6.75% | [3] -15.8% | [4] 3.4% | [5] -8.9% | [6] -10.3%

COc1ccc(/C(Cl)=C(\CN(C)C)c2ccc(OC)c(OC)c2)cc1OC
inactive: [1] 41.5% | [2] 18.6% | [3] 10.3% | [4] 27.9% | [5] -5.85% | [6] 24.1%

CCOCCC(=O)O
inactive: [1] 26.1% | [2] 6.3% | [3] -7% | [4] -5.3% | [5] 18.1% | [6] 6.15%

CCOC(=O)c1n[nH]c(=S)[nH]c1=O
inactive: [1] -7.95% | [2] -1.8% | [3] -3.05% | [4] -16.9% | [5] 11.7% | [6] -14.9%

O=[N+]([O-])C1CCC(N=Nc2c(O)ccc3ccccc23)CC1 (configuration not stated)
inactive: [1] -9.95% | [2] 3.6% | [3] 4.65% | [4] -27% | [5] -50.6% | [6] -0.6%

OC1CCCN(Cc2ccccc2)C1 (configuration not stated)
inactive: [1] 9.3% | [2] -15.7% | [3] 8.55% | [4] 4.5% | [5] 11.3% | [6] 7.35%

CCCCCCC/C=N/Nc1ccc([N+](=O)[O-])cc1[N+](=O)[O-]
inactive: [1] -3.3% | [2] -16.1% | [3] -5.55% | [4] -23.9% | [5] 1.4% | [6] 12.9%

CC(=O)c1cc2c(cc1C)CCCC2(C)C
inactive: [1] 0.95% | [2] -3.8% | [3] -2.4% | [4] -1.5% | [5] 4.4% | [6] 1.35%

Nc1nnc2nc(CC(=O)Cc3ccccc3)c(CC(=O)Cc3ccccc3)nn12
inactive: [1] 0.3% | [2] -5.55% | [3] 11.2% | [4] -17.9% | [5] 10.7% | [6] 9.35%

CC1=CC(=O)C=CC1=Nc1ccc(N(C)C)cc1
inactive: [1] 19.3% | [2] 32.6% | [3] 47.9% | [4] 9.35% | [5] 39.4% | [6] 16.4%

O=C1/C(=C/c2ccccc2)CN(C(=O)/C=C/c2ccccc2)C/C1=C\c1ccccc1
inactive: [1] -23.6% | [2] -19.8% | [3] -52% | [4] -8.15% | [5] -11.6% | [6] -33.2%

CC1CCC(OC(=O)Cc2ccccc2)CC1 (configuration not stated)
inactive: [1] 26.7% | [2] 18% | [3] 9.55% | [4] -15.1% | [5] 18.5% | [6] 24.6%

O=C(O)/C=C/S(=O)(=O)Cc1ccccc1
inactive: [1] 8.7% | [2] -6.4% | [3] 2.7% | [4] -27.3% | [5] 7.5% | [6] 6.75%

O=C(O)CCSSCCCS(=O)O
inactive: [1] -26.6% | [2] -3% | [3] 36% | [4] 18.9% | [5] 0.45% | [6] -2.2%

COc1cccc(NC(=O)CC(=O)N/N=C/c2ccc(N(CCC#N)CCC#N)c(I)c2)c1
inactive: [1] 29.6% | [2] 8.95% | [3] 7.7% | [4] 9.55% | [5] -5.55% | [6] 28.7%

CCCCCC(=O)C(CCCC)C(=O)OCC (configuration not stated)
inactive: [1] -6.15% | [2] -0.1% | [3] -25.2% | [4] 2.6% | [5] -12% | [6] -33.5%

C[N+](C)(C)C/C=C/C[N+](C)(C)C
inactive: [1] 9.85% | [2] -3.1% | [3] -5.95% | [4] -22.3% | [5] 0.85% | [6] 1.85%

C[N+](C)(C)CBr
inactive: [1] 36.8% | [2] -11% | [3] -21.5% | [4] -40.6% | [5] 4.75% | [6] -37.2%

COc1cc2cnc3c4ccccc4ccc3c2cc1OC
inactive: [1] -48.5% | [2] -18.1% | [3] -1.7% | [4] 4.2% | [5] -2.85% | [6] -9.3%

CCOC(=O)N1c2ccccc2S(=O)(=O)c2ccccc21
inactive: [1] 40.5% | [2] -10.3% | [3] -26.4% | [4] -16.1% | [5] -22.9% | [6] -52.2%

Cc1nc(-c2ccccc2)nc2c1nc(Cc1ccc(Cl)cc1)n2Nc1ccccc1
inactive: [1] 1.7% | [2] -0.3% | [3] 1.6% | [4] -5.75% | [5] -1.45% | [6] 40.5%

COc1ccc2c(c1)C(=O)C(CO)C(C(=O)O)C2 (configuration not stated)
inactive: [1] -13.1% | [2] -17.1% | [3] -1.15% | [4] -24.6% | [5] -3.5% | [6] -24.8%

O=C(O)c1ccc2c3ccc(C(=O)O)c4c(C(=O)O)ccc(c5ccc(C(=O)O)c1c25)c43
inactive: [1] -21.1% | [2] -33.5% | [3] -17.5% | [4] -0.25% | [5] -19.6% | [6] -19.1%

Cc1ccc(-c2nc(C)c(C(=O)Nc3ccc(Cl)cc3)s2)cc1
inactive: [1] -36.6% | [2] -25.4% | [3] -59.4% | [4] 2.85% | [5] -12.3% | [6] -65.9%

Cc1cc(C)n(-c2ccc(Cl)nn2)n1
inactive: [1] 9.25% | [2] 8.35% | [3] 4.35% | [4] -27.6% | [5] 9% | [6] -1.7%

COc1cc(C=O)cc([N+](=O)[O-])c1O
inactive: [1] -2.2% | [2] -9.75% | [3] -2.2% | [4] 1.05% | [5] -0.45% | [6] -6.1%

COCn1cnc2c(F)ncnc21
inactive: [1] 3.85% | [2] -1.4% | [3] -5.1% | [4] -29.1% | [5] -11.2% | [6] -3.1%

CSc1cnc2ccccc2c1Sc1c[nH]c2ccccc2c1=O
inactive: [1] -15% | [2] 3.65% | [3] 1.15% | [4] 11.8% | [5] -8.05% | [6] -12.4%

S=C(Nc1ccc(N=Nc2ccccc2)cc1)SCc1ccc(Cl)cc1
inactive: [1] 28.4% | [2] 3.6% | [3] 20.6% | [4] 13.1% | [5] -2.75% | [6] 14%

C/C(=N/NC(N)=O)c1ccc(C)o1
inactive: [1] 1.85% | [2] -3.55% | [3] -4.4% | [4] -0.75% | [5] 1.55% | [6] 0.35%

O=C(CC1(O)C(=O)Nc2ccc(Br)cc21)c1ccc(Cl)cc1Cl (configuration not stated)
inactive: [1] 44.9% | [2] 36.7% | [3] 69% | [4] 37% | [5] 48.2% | [6] 33.9%

Clc1ccccc1C(Nc1nc2ccccc2s1)Nc1nc2ccccc2s1
inactive: [1] 13.3% | [2] 0.8% | [3] -10.9% | [4] 4.65% | [5] -2% | [6] 17.4%
